PubChem BioAssay (NCI)
“And” between values parts separate entries of the source, which are not always exact repeats. Identical values can stand only once. The panel holds about 79,000 compounds, 15% with a hit somewhere; the sample as a whole holds those more often. The source made the active and inactive calls. No stated cut-off is given here; in the data, active means growth inhibition above about 70%; inactive means the rest.

How the values were obtained:
[1] = NCI Yeast Anticancer Drug Screen. Data for the rad50 strain (AID 155);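 further: 0% = growth of vehicle-only cultures of the same strain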; conditions: S. cerevisiae rad50 strain growth inhibition; at 50.0 µM; stronger effect = higher value
Summary of the method: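 Yeast carrying a defined DNA repair defect were exposed to test compounds, and growth was compared with vehicle-treated controls to give percent inhibition.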

[2] = NCI Yeast Anticancer Drug Screen. Data for the mec2-1 strain (AID 157); conditions: S. cerevisiae mec2-1 strain, at 50.0 µM, stronger effect = higher value
Summary of the method: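 Vehicle-treated cultures served as reference for growth inhibition of compound-exposed mec2-1 yeast.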

[3] = NCI Yeast Anticancer Drug Screen. Data for the sgs1 mgt1 strain (AID 161);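 further: 0% = growth of cultures given vehicle only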; conditions: S. cerevisiae sgs1 mgt1 strain, at 50.0 µM, stronger effect = higher value
Summary of the method: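 Mutant yeast exposed to compound; growth scored against vehicle-only wells.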

[4] = NCI Yeast Anticancer Drug Screen. Data for the cln2 rad14 strain (AID 165);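 further: 0% = growth equal to vehicle treated cultures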; conditions: S. cerevisiae cln2 rad14 strain, at 50.0 µM, stronger effect = higher value
Summary of the method: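 Each compound was tested on cln2 rad14 yeast. Inhibition of growth was calculated against vehicle-exposed controls.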

[5] = NCI Yeast Anticancer Drug Screen. Data for the bub3 strain (AID 167); conditions: S. cerevisiae bub3 mutant strain, at 50.0 µM, stronger effect = higher value
Summary of the method: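 Compounds were applied to a genetically altered yeast strain carrying a cell-cycle control defect. Growth inhibition was scored against vehicle-treated controls.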

[6] = NCI Yeast Anticancer Drug Screen. Data for the mlh1 rad18 strain (AID 175); conditions: S. cerevisiae mlh1 rad18 strain growth inhibition; at 50.0 µM; stronger effect = higher value
Summary of the method: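 Vehicle-treated cultures served as the reference for growth inhibition in a yeast strain carrying DNA damage repair alterations exposed to each compound.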

Measured: growth inhibition

COP(=O)(Cc1ccccc1)OC
inactive: [1] -1% | [2] 5.15% | [3] -0.95% | [4] -43.1% | [5] 2.3% | [6] -11.8%

O=[N+]([O-])C(CO)CCC(CO)[N+](=O)[O-] (configuration not stated)
inactive: [1] -6.6% | [2] -14% | [3] -3.9% | [4] -18.8% | [5] -15.7% | [6] -15.5%

CC(O)CN(CCN(CC(C)O)CC(C)O)CC(C)O.O=[N+]([O-])O.[Cu+2] (configuration not stated)
inactive: [1] 6.05% | [2] -54% | [3] -27.2% | [4] -35.6% | [5] -29.6% | [6] 5.15%

C#C[C@]1(O)CC[C@H]2[C@@H]3CCC4=C/C(=N/OC(=O)c5cccc6c(=O)c7ccccc7[nH]c56)CCC4[C@H]3CC[C@@]21CC (some centres not stated)
inactive: [1] -15.8% | [2] -35% | [3] -30.4% | [4] 23.2% | [5] -29.1% | [6] -45.6%

SCc1c(Cl)c(Cl)c(Cl)c(Cl)c1Cl.[Hg]
inactive: [1] -7.65% | [2] -24.9% | [3] -15.5% | [4] -64.8% | [5] 3.45% | [6] -28.1%

COc1ccc(C(=O)O)cc1OC
inactive: [1] -0.25% | [2] 9.45% | [3] -18.8% | [4] 7.4% | [5] -9.5% | [6] 5%

C[C@]12Cc3cnc(-c4ccccc4)nc3C[C@@H]1CC[C@@H]1[C@@H]2CC[C@@]2(C)[C@H]1CC[C@]2(C)O
inactive: [1] 23.6% | [2] 25.1% | [3] 13.1% | [4] 9.55% | [5] 39.5% | [6] 20.1%

CN1C[C@H]2[C@@H](C1=O)[C@H](c1ccccc1)ON2C
inactive: [1] -16.4% | [2] -55.2% | [3] -34% | [4] 13.6% | [5] 5.85% | [6] -1.85%

O=C(COc1ccc(Cl)c(Cl)c1)Nc1ccc[n+](Cc2c(Cl)cccc2S(=O)(=O)F)c1
inactive: [1] 14.8% | [2] 22.1% | [3] -17.7% | [4] 39.9% | [5] -1.5% | [6] 5.35%

CC(=O)O/C=C(/C=C/OC(C)=O)C(C/C=C(\C)C#CC=C(C)C)OC(C)=O (configuration not stated)
inactive: [1] 4.95% | [2] -13.7% | [3] 0.8% | [4] -2.2% | [5] 5.5% | [6] -0.1%

CC1(C)COP(=O)(c2ccccc2)N1 (configuration not stated)
inactive: [1] -14.1% | [2] -21.4% | [3] -7.4% | [4] -24.4% | [5] -1.5% | [6] -3.1%

O=c1cc(O)c2ccccc2o1
inactive: [1] 26.1% | [2] -1.55% | [3] -4.1% | [4] 15.6% | [5] -10.2% | [6] 14.3%

Fc1ccc(C(Cl)(Cl)Cl)cc1
inactive: [1] -8.9% | [2] -33.5% | [3] 2.75% | [4] -17.2% | [5] -17.1% | [6] 6.2%

C1CSCCO1.[Cu+2].[O-][Cl+3]([O-])([O-])O
inactive: [1] -7.6% | [2] -10.6% | [3] -0.4% | [4] -36.8% | [5] -37% | [6] -13.8%

COc1ccc2c(c1O)C1=CC(=O)CCC13CCN(C)C3C2 (configuration not stated)
inactive: [1] -5.6% and 4.1% | [2] -6.65% and -22.6% | [3] 8.05% and 18.8% | [4] 3% and 8.05% | [5] 8.1% and 2.4% | [6] 1.4% and 0.55%

CCC(C)Sc1ccccc1OC(=O)NC (configuration not stated)
inactive: [1] -10.4% | [2] 7.05% | [3] 0.5% | [4] -16.6% | [5] 9.85% | [6] 24.1%

O=C(O)c1cc[c]([Hg][S]c2ncnc3nc[nH]c23)cc1
active: [1] 99% | [2] 98.3% | [3] 98.6% | [4] 98.2% | [5] 97.5% | [6] 98.9%

N#CCCNCCC#N
inactive: [1] 3.95% and 11.8% and 12.2% | [2] 4.4% and -11.6% and 3.15% | [3] -6.05% and 9.35% and -2.9% | [4] -41.6% and 25.7% and 16.1% | [5] -4.95% and 8.65% and 1.45% | [6] 6.15% and 13.7% and 14.7%

CC1OC(O[C@H]2C[C@@H](O)[C@]3(CO)[C@H]4[C@H](O)C[C@]5(C)[C@@H](C6=CC(=O)OC6)CC[C@]5(O)[C@@H]4CC[C@]3(O)C2)C(O)C(O)C1O (some centres not stated)
inactive: [1] -6.7% | [2] 1.15% | [3] 5.05% | [4] 20.9% | [5] -1.2% | [6] -47.5%

O=C1CC(=O)N(C2CCC(C3CCCCC3)CC2)C(=O)N1 (configuration not stated)
inactive: [1] 14.1% | [2] 4.85% | [3] 27.5% | [4] 1.35% | [5] 22.3% | [6] 5.75%

O=C(Cc1c[nH]c2ccccc12)N/N=C\c1ccc(N(CCCl)CCCl)cc1
inactive: [1] 22.4% | [2] -10.3% | [3] 11.8% | [4] 31.9% | [5] -5.65% | [6] 4.55%

[C-]#[O+].[C-]#[O+].[Ni].c1ccc([PH+](CC[PH+](c2ccccc2)c2ccccc2)CC[PH+](c2ccccc2)c2ccccc2)cc1
inactive: [1] -23.4% | [2] 0.4% | [3] -22.4% | [4] 3.75% | [5] 7.6% | [6] -10.2%

CC(=O)OC1CC(OC2C(O)CC(OC3C(O)CC(OC4CCC5(C)C(CCC6C5CCC5(C)C(C7=CC(=O)OC7)C(O)CC65O)C4)OC3C)OC2C)OC(C)C1OC1OC(CO)C(O)C(O)C1O (configuration not stated)
inactive: [1] 18.1% | [2] 8.8% | [3] -12.8% | [4] 8.1% | [5] 21.8% | [6] 10.8%

O=[N+]([O-])c1ccc(Cl)c(Cl)c1
inactive: [1] 20.9% | [2] -4.6% | [3] -8.5% | [4] -37.5% | [5] -5% | [6] 26.1%

O=C(O)CC1OCC=C2CN3CCC45c6ccccc6NC4C1C2CC35 (configuration not stated)
inactive: [1] -30.8% and 9.3% | [2] -15.9% and -13.8% | [3] -31.9% | [4] 19.6% | [5] -57.6% | [6] -15.2% and 18.8%

N#CS.[Cr+3].[NH-]CC[NH-].[NH-]CC[NH-].[NH-]CC[NH-]
inactive: [1] 14.8% | [2] -0.5% | [3] 10.2% | [4] 12.8% | [5] -2.75% | [6] 5.05%

Cc1cccc(C)c1N
inactive: [1] 10.3% | [2] 2.4% | [3] -9.65% | [4] -36.5% | [5] 1.7% | [6] 16.8%

COc1cc(C(=O)OC(C)CC2(c3ccccc3)C(=O)NC(=O)NC2=O)cc(OC)c1OC (configuration not stated)
inactive: [1] 2.75% | [2] -3.4% | [3] 24.1% | [4] 1.75% | [5] 3.05% | [6] -6.8%

Cc1cccc[c]1[Sb](=[O])([OH])[OH]
inactive: [1] 6.6% | [2] -10.2% | [3] -15.9% | [4] -7.35% | [5] -17.2% | [6] -2.7%

COc1cc(C2c3cc4c(cc3OC(NNS(=O)(=O)c3ccc(C)cc3)C2C)OCO4)cc(OC)c1O (configuration not stated)
inactive: [1] -3.5% | [2] -7.8% | [3] -15.8% | [4] 0.15% | [5] -12.5% | [6] 1.6%

COc1ccc(C=C2C(=O)N(C)C(=O)N(C)C2=O)cc1
inactive: [1] 4.8% | [2] 2.1% | [3] -13.2% | [4] 22.3% | [5] 28% | [6] 36.5%

O=P(O)(O)c1ccccc1 (tested in a mixture with another compound)
inactive: [1] -28.9% | [2] -6.45% | [3] -15.2% | [4] -35.1% | [5] -31.9% | [6] 2.7%

O=C([O-])Cc1ccccc1.O=[N+]([O-])O.[Co+3].[NH2-].[NH2-].[NH2-].[NH2-].[NH2-]
inactive: [1] 13.1% | [2] 12.5% | [3] 21.3% | [4] 11.9% | [5] 14.8% | [6] -5.9%

CN(Cc1cnc2nc(N)nc(N)c2n1)c1ccc(C(=O)NC(CCC(=O)NC(CC(P(=O)(O)O)P(=O)(O)O)C(=O)O)C(=O)O)cc1 (configuration not stated)
inactive: [1] -19.6% | [2] -14.6% | [3] -8.05% | [4] 16.6% | [5] 5.75% | [6] -21.9%

O=C(O)CNC(=O)c1ccc([As](=O)(O)O)cc1
inactive: [1] 21.1% | [2] 19.1% | [3] -26.4% | [4] 10.2% | [5] 22.1% | [6] 15.3%

O=[N+]([O-])c1cccc2cccc([N+](=O)[O-])c12
inactive: [1] -7.45% | [2] -28.1% | [3] -10.3% | [4] -86.7% | [5] -35% | [6] 11.3%

COC(=O)c1nc(-c2ccc3c(n2)C(=O)C(N)=C(OC)C3=O)c(N)c(-c2ccc(OC)c(OC)c2O)c1C
inactive: [1] 58% | [2] 7.25% | [3] 36.1% | [4] 26.2% | [5] 23.2% | [6] 47.5%
